Reference: PubChem BioAssay (Tox21)
Records with an inconclusive call do not appear. Active and inactive are the calls of the source. Unless noted, the call rests on the fitted dose curve; in most records, active means well fitted curve in the direction sought with a large enough effect in the repeat runs; inconclusive means weak or mixed curves; inactive means no such curve, though single readings can be large; an effect the other way counts as inactive or inconclusive.

Key:
[1] = qHTS assay to identify small molecule agonists of the estrogen receptor alpha (ER-alpha) signaling pathway in the presence of an antagonist - cell viability counter screen (AID 1259386); further: series mostly up to about 92 µM; nearly all actives have a fitted effect of over 30% in size
How it was run: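 Compounds tested at 15 concentrations for 22 h at 37C alongside 10.0nM (final) ICI-182,780 antagonist, in VM7Luc4E2 cells grown in phenol red-free, charcoal-stripped medium. Viability read by CellTiter-Fluor fluorescence after 1 h reagent incubation.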

[2] = molecular target: Progesterone receptor (Homo sapiens) (UniProt P06401); assay: qHTS assay to identify small molecule agonists of the progesterone receptor (PR) signaling pathway (AID 1346784; calls by dose curve; further: nearly all actives have a fitted effect of over 30% in size)
How it was run: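 HEK 293T PR-UAS-bla reporter cells, 2% charcoal-stripped FBS; 6 hr settle at 37C/5% CO2, compound (DMSO) 16 hr, LiveBLAzer B/G FRET substrate 2 hr RT, fluorescence intensity read.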

[3] = molecular target: Progesterone receptor (Homo sapiens) (UniProt P06401); assay: qHTS assay to identify small molecule antagonists of the progesterone receptor (PR) signaling pathway (AID 1346795; active means well fitted inhibition curve with a large enough effect in the signal ratio in the repeat runs, not every such curve was filed as active; the % refers to the signal ratio; further: potency means the concentration at half of the fitted maximal effect)
How it was run: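 Beta-lactamase reporter, HEK293T PR-UAS-bla line; 2% charcoal-stripped FBS; 6 hr pre-incubation, 37C/5% CO2. Compound + R5020 1 nM final, 16 hr. LiveBLAzer B/G FRET substrate, 2 hr RT; fluorescence intensity read.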

[4] = qHTS assay to identify small molecule antagonists of the progesterone receptor (PR) signaling pathway - cell viability counter screen (AID 1346798); further: series mostly up to about 92 µM; nearly all actives have a fitted effect of over 50% in size
How it was run: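 Luminescence readout (CellTiter-Glo, 30 min, RT) of viability in PR-UAS-bla HEK293T cells exposed to compound and R5020 agonist for 16 hr at 37C, 5% CO2; run in the same wells as the beta-lactamase reporter read.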

[5] = qHTS assay to identify small molecule agonists of the progesterone receptor (PR) signaling pathway - cell viability counter screen (AID 1346799; calls by dose curve; further: nearly all actives have a fitted effect of over 45% in size)
How it was run: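 HEK293T PR-UAS-bla, 3,000 cells/well, 2% charcoal-stripped FBS; 6 h settle, compound 16 h at 37C/5% CO2; LiveBLAzer 2 h RT, then CellTiter-Glo 30 min RT, luminescence read.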

[6] = qHTS assay to identify small molecule antagonists of the TGF-beta/Smad signaling pathway - cell viability counter screen (AID 1346824); further: nearly all actives have a fitted effect of over 50% in size
How it was run: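 SBE-bla HEK 293T cells, incubated overnight, then compound plus 0.25 ng/mL TGF-beta1 (stock added) for 5 hr at 37 C. Viability was read in the same wells by CellTiter-Glo luminescence after 30 min at room temperature.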

[7] = qHTS assay to identify small molecule agonists of the TGF-beta/Smad signaling pathway - cell viability counter screen (AID 1346829); further: top concentration of the series differs between compounds; nearly all actives have a fitted effect of over 45% in size
How it was run: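 Tox21 qHTS format: SBE-bla HEK 293T cells treated with DMSO-dissolved compounds for 5 hr; CellTiter-Glo luminescence after 30 min at room temperature.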

[8] = qHTS assay to identify small molecule agonists of the TGF-beta/Smad signaling pathway (AID 1346859; active means well fitted activation curve with a large enough effect in the signal ratio in the repeat runs, not every such curve was filed as active; the % refers to the signal ratio; further: series mostly up to about 77 µM)
How it was run: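 Read-out: fluorescence at 460 and 530 nm (405 nm excitation) after a 2 hr room-temperature incubation with beta-lactamase FRET substrate. SBE-bla HEK 293T cells had been treated with test compounds for 5 hr at 37 C.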

[9] = molecular target: Thyrotropin-releasing hormone receptor (Homo sapiens) (UniProt P34981); assay: qHTS assay to identify small molecule antagonists of the thyrotropin-releasing hormone receptor (TRHR) signaling pathway (AID 1346877; active means well fitted inhibition curve with a large enough effect in the repeat runs, not every such curve was filed as active; further: series mostly up to about 51 µM)
How it was run: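 Antagonist mode: after a 5 min room-temperature compound exposure, cells were stimulated with 1 nM (final) TRH. Dye-loaded TRHR-HEK293 cells were used, and calcium-dependent fluorescence was followed for 3 min, with 15-point titrations run in triplicate.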

[10] = Human pregnane X receptor (PXR) small molecule agonists, qHTS cell viability counter screen (AID 1346977); further: nearly all actives have a fitted effect of over 50% in size
How it was run: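 Fluorescence read-out (CellTiter-Fluor) of viability in PXR-Luc HepG2 cells, multiplexed with the luciferase agonist read. Compounds in DMSO added after 5hr plating; 24hr total exposure at 37C, 5% CO2.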

[11] = Caspase-3/7 induction in HepG2 cells by small molecules, qHTS assay (AID 1346978); further: nearly all actives have a fitted effect of over 15% in size
How it was run: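 Wild-type HepG2 cells, 2,000/well, settled 5 hr at 37 C and 5% CO2, then compound-treated for 17 hr; caspase-3/7 activity read by luminescent Caspase-Glo 3/7 after 30 min at room temperature.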

[12] = Caspase-3/7 induction in CHO-K1 cells by small molecules, qHTS cell viability counter screen (AID 1346979); further: nearly all actives have a fitted effect of over 35% in size
How it was run: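 CHO-K1 wt, 1,500 cells/well; 5hr pre-incubation 37C/5% CO2; compound pin transfer (DMSO); 16hr exposure; CellTiter-Fluor added, 1hr, fluorescence read.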

[13] = Caspase-3/7 induction in CHO-K1 cells by small molecules, qHTS assay (AID 1346980); further: nearly all actives have a fitted effect of over 15% in size
How it was run: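 Wild-type CHO-K1 cells exposed to compounds for 17hr at 37 C, 5% CO2. Caspase-3/7 activity then measured by Caspase-Glo 3/7 luminescence after 30min at room temperature.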

[14] = Caspase-3/7 induction in HepG2 cells by small molecules, qHTS cell viability counter screen (AID 1346981); further: series mostly up to about 92 µM; nearly all actives have a fitted effect of over 30% in size
How it was run: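 CellTiter-Fluor fluorescence measured viability in the same wells used for Caspase-Glo 3/7. HepG2 (wild type) at 2,000 cells/well were pre-incubated 5 hr, dosed, and given reagent at 16 hr, with 1 hr further at 37C.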

[15] = molecular target: Nuclear receptor subfamily 1 group I member 2 (Homo sapiens) (UniProt O75469); assay: Human pregnane X receptor (PXR) small molecule agonists, qHTS assay (AID 1346982); further: nearly all actives have a fitted effect of over 35% in size; further: potency means the concentration at half of the fitted maximal effect
How it was run: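 Agonist mode: luminescence from ONE-Glo after 24 h compound exposure at 37C in HepG2 cells carrying hPXR-responsive CYP3A4 luciferase, plated in charcoal-stripped serum medium 5 h beforehand.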

[16] = molecular target: Nuclear receptor subfamily 1 group I member 2 (Rattus norvegicus) (UniProt Q9R1A7); assay: Rat pregnane X receptor (rPXR) activation by small molecules, qHTS assay (AID 1346983); settings: rPXR luciferase reporter cells, One-Glo luminescence, 24 h; max activation: stronger effect = higher value; further: nearly all actives have a fitted effect of over 20% in size
How it was run: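 Cell-based rPXR activation assay: rPXR cells, 2,000 per well, rested 5hr at 37 C, then exposed to compounds in DMSO for 24 hr at 37 C. Luciferase activity read by One-Glo luminescence after 30 min at room temperature.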

[17] = molecular target: Nuclear receptor subfamily 1 group I member 2 (Homo sapiens) (UniProt O75469); assay: CYP3A4 induction through human pregnane X receptor (PXR) by small molecules, qHTS assay (AID 1346984); further: nearly all actives have a fitted effect of over 40% in size
How it was run: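 Read-out is luminescence after One-Glo addition, following a 3 hr, 37C incubation with Luciferin-IPA CYP3A4 substrate (3uM final). Before that, compounds were on DPX-2 cells (HepG2 co-transfected with PXR element plus CYP3A4-promoter luciferase) for 24 hr at 37C.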

[18] = molecular target: Nuclear receptor subfamily 1 group I member 2 (Homo sapiens) (UniProt O75469); assay: Human pregnane X receptor (PXR) activation by small molecules, qHTS assay (AID 1346985); further: nearly all actives have a fitted effect of over 40% in size
How it was run: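 DPX-2 cells (HepG2 co-transfected with a PXR response element and a CYP3A4-promoter luciferase construct) were seeded at 2,000 per well, rested 5 hr at 37C, then exposed to DMSO-dissolved compounds for 24 hr. Activation was read as luciferase luminescence.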

[19] = molecular target: Acetylcholinesterase (Homo sapiens) (UniProt P22303); assay: Acetylcholinesterase (AChE) small molecule antagonists: colormetric cell-based qHTS assay (AID 1347395; calls by dose curve; further: nearly all actives have a fitted effect of over 30% in size)
How it was run: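 SH-SY5Y cells; cpd 30 min 37 C; + DTNB/acetylthiocholine, 90 min 37 C; colorimetric thiocholine read; qHTS.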

[20] = molecular target: Thyrotropin-releasing hormone receptor (Homo sapiens) (UniProt P34981); assay: qHTS assay to identify small molecule agonists of the thyrotropin-releasing hormone receptor (TRHR) signaling pathway (AID 1346891; calls by dose curve;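 further: HEK293 cells expressing TRHR with calcium dye readout; series mostly up to about 58 µM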)
How it was run: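 HEK293/TRHR cells, 1500 per well, 18 h 37 °C; Ca dye 2 h 37 °C; pin-tool compound addition (agonist mode); kinetic fluorescence 3 min, 1 s reads; 15 concentrations, triplicate.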
On the % scale 0 is the no-effect control and ±100 the full control effect.

Chain of Nuclear receptor subfamily 1 group I member 2 (Homo sapiens) (O75469 whole entry, looked up): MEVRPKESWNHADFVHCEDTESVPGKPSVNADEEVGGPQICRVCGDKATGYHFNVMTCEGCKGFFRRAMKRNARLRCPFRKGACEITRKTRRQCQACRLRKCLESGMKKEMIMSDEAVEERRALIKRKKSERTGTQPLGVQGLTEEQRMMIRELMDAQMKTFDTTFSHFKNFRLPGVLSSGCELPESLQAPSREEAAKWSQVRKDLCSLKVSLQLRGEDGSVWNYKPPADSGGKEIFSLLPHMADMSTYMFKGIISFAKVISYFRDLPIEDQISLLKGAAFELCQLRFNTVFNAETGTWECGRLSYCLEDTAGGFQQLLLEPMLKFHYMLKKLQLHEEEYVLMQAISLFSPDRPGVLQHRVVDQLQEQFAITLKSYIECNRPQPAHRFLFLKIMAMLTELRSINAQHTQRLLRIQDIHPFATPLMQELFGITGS
Chain of Thyrotropin-releasing hormone receptor (Homo sapiens) (P34981 whole entry, looked up): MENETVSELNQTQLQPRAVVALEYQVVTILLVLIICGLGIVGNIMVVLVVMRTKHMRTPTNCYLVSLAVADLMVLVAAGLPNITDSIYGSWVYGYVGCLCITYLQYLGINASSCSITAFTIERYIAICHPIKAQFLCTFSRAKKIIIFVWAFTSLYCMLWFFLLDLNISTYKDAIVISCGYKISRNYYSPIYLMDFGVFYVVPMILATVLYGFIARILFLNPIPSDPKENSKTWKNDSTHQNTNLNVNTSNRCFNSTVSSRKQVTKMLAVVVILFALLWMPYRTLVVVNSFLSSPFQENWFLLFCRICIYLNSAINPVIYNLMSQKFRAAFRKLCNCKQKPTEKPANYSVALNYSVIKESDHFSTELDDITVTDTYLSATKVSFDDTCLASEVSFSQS
Chain of Progesterone receptor (Homo sapiens) (P06401 whole entry, looked up): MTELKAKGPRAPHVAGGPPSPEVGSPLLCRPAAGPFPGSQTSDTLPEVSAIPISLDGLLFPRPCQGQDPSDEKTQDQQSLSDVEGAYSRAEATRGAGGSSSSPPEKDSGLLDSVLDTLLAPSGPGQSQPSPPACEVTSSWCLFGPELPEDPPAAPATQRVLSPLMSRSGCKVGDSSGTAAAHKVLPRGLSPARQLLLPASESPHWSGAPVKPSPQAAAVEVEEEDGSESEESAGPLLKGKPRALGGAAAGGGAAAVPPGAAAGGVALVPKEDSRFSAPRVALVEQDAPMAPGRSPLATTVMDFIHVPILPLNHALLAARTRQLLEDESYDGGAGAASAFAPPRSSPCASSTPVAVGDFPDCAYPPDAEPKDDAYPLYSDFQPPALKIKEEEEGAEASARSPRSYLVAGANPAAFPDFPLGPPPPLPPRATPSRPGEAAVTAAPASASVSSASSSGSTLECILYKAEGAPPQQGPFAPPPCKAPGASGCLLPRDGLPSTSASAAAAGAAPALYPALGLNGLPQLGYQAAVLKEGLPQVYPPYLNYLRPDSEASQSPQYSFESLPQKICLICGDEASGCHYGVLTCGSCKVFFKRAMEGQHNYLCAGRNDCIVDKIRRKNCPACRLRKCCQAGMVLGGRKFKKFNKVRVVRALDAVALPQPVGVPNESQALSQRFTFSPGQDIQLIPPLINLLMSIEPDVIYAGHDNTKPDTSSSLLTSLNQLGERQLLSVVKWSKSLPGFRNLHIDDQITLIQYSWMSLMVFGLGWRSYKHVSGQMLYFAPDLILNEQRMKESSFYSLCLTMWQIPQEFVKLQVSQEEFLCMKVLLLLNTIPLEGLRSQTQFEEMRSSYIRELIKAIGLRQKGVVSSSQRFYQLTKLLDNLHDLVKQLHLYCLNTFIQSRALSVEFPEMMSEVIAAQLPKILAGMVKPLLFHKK
Chain of Acetylcholinesterase (Homo sapiens) (P22303 whole entry, looked up): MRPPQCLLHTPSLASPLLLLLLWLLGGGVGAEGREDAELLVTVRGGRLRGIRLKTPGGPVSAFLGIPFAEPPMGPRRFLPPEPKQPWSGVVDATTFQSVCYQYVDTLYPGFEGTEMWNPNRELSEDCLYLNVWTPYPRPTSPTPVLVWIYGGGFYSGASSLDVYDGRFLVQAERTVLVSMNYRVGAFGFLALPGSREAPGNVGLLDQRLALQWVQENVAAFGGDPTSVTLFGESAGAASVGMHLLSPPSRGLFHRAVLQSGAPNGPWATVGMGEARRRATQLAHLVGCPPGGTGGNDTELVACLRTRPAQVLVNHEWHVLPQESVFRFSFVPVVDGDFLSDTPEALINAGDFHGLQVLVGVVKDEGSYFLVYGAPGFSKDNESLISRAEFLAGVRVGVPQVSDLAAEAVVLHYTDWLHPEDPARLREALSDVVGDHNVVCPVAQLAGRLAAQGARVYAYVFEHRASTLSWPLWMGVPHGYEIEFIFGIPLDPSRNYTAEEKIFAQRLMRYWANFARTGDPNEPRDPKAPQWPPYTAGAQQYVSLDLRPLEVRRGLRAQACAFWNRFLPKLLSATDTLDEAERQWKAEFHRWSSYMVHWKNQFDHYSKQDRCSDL
Chain of Nuclear receptor subfamily 1 group I member 2 (Rattus norvegicus) (Q9R1A7 whole entry, looked up): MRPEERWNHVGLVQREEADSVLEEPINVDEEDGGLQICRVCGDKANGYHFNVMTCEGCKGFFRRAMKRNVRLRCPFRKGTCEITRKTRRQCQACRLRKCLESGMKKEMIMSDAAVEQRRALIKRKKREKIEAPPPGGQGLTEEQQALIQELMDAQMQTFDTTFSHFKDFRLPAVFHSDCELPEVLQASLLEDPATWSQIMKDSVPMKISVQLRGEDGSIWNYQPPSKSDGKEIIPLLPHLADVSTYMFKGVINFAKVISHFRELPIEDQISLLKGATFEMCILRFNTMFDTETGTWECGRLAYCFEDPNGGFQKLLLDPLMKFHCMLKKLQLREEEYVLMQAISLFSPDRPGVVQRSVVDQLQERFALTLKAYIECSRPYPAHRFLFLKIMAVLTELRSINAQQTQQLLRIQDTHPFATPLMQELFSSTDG

CCC1(c2ccccc2)C(=O)NC(=O)NC1=O
inactive: Potency [1] | Potency [2] | Potency [3] | Potency [4] | Potency [5] | Potency [6] | outcome [7] | outcome [8] | outcome [9] | Potency [10] | Potency [11] | Potency [12] | Potency [13] | Potency [14] | Potency [15] | max activation [16] -0.894% | Potency [17] | Potency [18] | Potency [19]

N#CC(O)c1ccccc1 (centres undefined)
inactive: Potency [1] | Potency [2] | Potency [3] | Potency [4] | Potency [5] | Potency [6] | outcome [7] | outcome [8] | outcome [20] | Potency [11] | Potency [13] | Potency [19]

COc1ncc(F)c2nc(S(=O)(=O)Nc3c(F)cccc3F)nn12
inactive: Potency [1] | Potency [2] | Potency [3] | Potency [4] | Potency [5] | Potency [6] | outcome [7] | outcome [8] | outcome [9] | outcome [20] | Potency [10] | Potency [11] | Potency [12] | Potency [13] | Potency [14] | Potency [15] | Potency [19]

O=C(N[C@H]1CN2CCC1CC2)c1cc2ccoc2cn1
inactive: Potency [1] | Potency [2] | Potency [3] | Potency [4] | Potency [5] | Potency [6] | outcome [7] | outcome [8] | outcome [20] | Potency [10] | Potency [11] | Potency [12] | Potency [13] | Potency [14]

Oc1c(Cl)cccc1Cl
inactive: Potency [1] | Potency [2] | Potency [3] | Potency [4] | Potency [6] | outcome [7] | outcome [8] | outcome [20] | Potency [10] | Potency [11] | Potency [12] | Potency [13] | Potency [14] | Potency [15] | Potency [19]

O=[N+]([O-])c1cccc(O)c1
inactive: Potency [1] | Potency [2] | Potency [3] | Potency [4] | Potency [5] | outcome [7] | outcome [8] | outcome [9] | outcome [20] | Potency [11] | Potency [12] | Potency [13] | Potency [14] | Potency [19]

CCOP(=S)(OCC)SCSc1ccc(Cl)cc1
active: Potency [3] 4.86 µM | Potency [15] 10.9 µM
inactive: Potency [1] | Potency [2] | Potency [4] | outcome [7] | outcome [8] | outcome [9] | outcome [20] | Potency [10] | Potency [11] | Potency [12] | Potency [13] | Potency [14]

CCCCP(CCCC)CCCC
inactive: Potency [1] | Potency [2] | Potency [3] | Potency [4] | outcome [7] | outcome [8] | outcome [9] | outcome [20] | Potency [10] | Potency [11] | Potency [12] | Potency [13] | Potency [14] | Potency [15] | Potency [19]

O=C(Oc1ccc(Br)cc1)N1CCN2CCC1CC2
inactive: Potency [1] | Potency [2] | Potency [3] | Potency [5] | Potency [6] | outcome [7] | outcome [8] | outcome [9] | Potency [11] | Potency [13] | Potency [14] | Potency [19]

CC(C1CC1)C(O)(Cn1cncn1)c1ccc(Cl)cc1 (centres undefined)
active: Potency [3] 48.3 µM
inactive: Potency [1] | Potency [2] | Potency [4] | Potency [6] | outcome [7] | outcome [8] | outcome [9] | outcome [20] | Potency [10] | Potency [11] | Potency [12] | Potency [13] | Potency [14] | Potency [19]

CNC(=O)Oc1c(C(C)(C)C)cc(C)cc1C(C)(C)C
inactive: Potency [1] | Potency [2] | Potency [3] | Potency [4] | Potency [5] | outcome [7] | outcome [8] | outcome [9] | outcome [20] | Potency [10] | Potency [11] | Potency [13] | Potency [14] | Potency [19]

CC1CN1P(=O)(N1CC1C)N1CC1C (centres undefined)
inactive: Potency [1] | Potency [2] | Potency [3] | Potency [4] | Potency [6] | outcome [7] | outcome [8] | outcome [9] | outcome [20] | Potency [10] | Potency [11] | Potency [12] | Potency [13] | Potency [14] | Potency [19]

CC(C)CC(N(C)C)C1(c2ccc(Cl)cc2)CCC1 (centres undefined)
inactive: Potency [1] | Potency [2] | Potency [3] | Potency [4] | outcome [7] | outcome [8] | Potency [10] | Potency [11] | Potency [12] | Potency [13] | Potency [14] | Potency [15] | max activation [16] -2.56% | Potency [17] | Potency [18]

ClCCOCOCCCl
inactive: Potency [1] | Potency [2] | Potency [3] | Potency [4] | Potency [6] | outcome [7] | outcome [8] | outcome [9] | outcome [20] | Potency [10] | Potency [11] | Potency [12] | Potency [13] | Potency [14] | Potency [15] | Potency [19]

CCOC(=O)C(c1c(O)c2ccccc2oc1=O)c1c(O)c2ccccc2oc1=O
inactive: Potency [1] | Potency [2] | Potency [3] | Potency [4] | outcome [7] | outcome [8] | outcome [9] | outcome [20] | Potency [10] | Potency [11] | Potency [12] | Potency [13] | Potency [14] | Potency [19]

OC(c1ccc(F)cc1)(c1cncnc1)c1ccccc1Cl (centres undefined)
active: Potency [3] 48.6 µM
inactive: Potency [1] | Potency [2] | Potency [4] | Potency [5] | outcome [7] | outcome [8] | outcome [9] | outcome [20] | Potency [11] | Potency [12] | Potency [13] | Potency [14] | Potency [19]

ClC(Cl)C(Cl)Cl
inactive: Potency [1] | Potency [2] | Potency [3] | Potency [4] | Potency [5] | outcome [7] | outcome [8] | Potency [10] | Potency [11] | Potency [12] | Potency [14] | Potency [19]
active: Potency [15] 55 µM

Clc1ccccc1N1CCNCC1
inactive: Potency [1] | Potency [2] | Potency [3] | Potency [4] | Potency [6] | outcome [7] | outcome [8] | outcome [9] | outcome [20] | Potency [10] | Potency [11] | Potency [12] | Potency [13] | Potency [14] | Potency [15] | Potency [19]
